Laboratory results taken from PubChem BioAssay (NCATS).
Several values for one entry are separate records, joined by “and”; a condition that tells them apart may be missing. Identical values can stand only once. Inconclusive results are not listed. Activity calls are given as the source filed them. Unless noted, calls follow the shape of the dose curve; as a rule, active = well fitted curve in the direction sought with a large enough effect; inconclusive = small, poorly fitted or top-dose-only effect, or another doubt; inactive = no such curve, though single readings can be large; an effect the other way counts as inactive or inconclusive.

Legend:
[1] = S16 Schwann cell viability assay (CellTiter-Glo assay) (AID 624031);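 also: cellular ATP luminescence as a viability measure; series mostly up to about 58 µM; plate controls were DMSO-treated cells for no effect and cell-free wells for full effect; nearly all actives have a fitted effect of over 70% in size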
Summary of the method: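 Native S16 rat Schwann cells in DMEM/10% FBS without phenol red were incubated overnight, then exposed to compounds for 24 h at 37 °C/5% CO2. Viability was read as ATP luminescence (CellTiter-Glo), normalized to no-cell wells and DMSO (0%).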

[2] = S16 Schwann cell PMP22 intronic element firefly luciferase assay (AID 624032);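 also: series mostly up to about 58 µM; plate controls were DMSO for no effect and PTC124 positive control mean for full effect; nearly all actives have a fitted effect of over 30% in size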
Summary of the method: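 Rat S16 Schwann cells stably carrying a PMP22 intronic element-driven Fluc reporter were seeded overnight, then exposed to compounds for 24 h at 37 °C. Luminescence was normalized to PTC124 (positive control) and DMSO (0% activity).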

[3] = S16 Schwann cell PMP22 intronic element beta-lactamase assay (AID 624044; calls by dose curve;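 also: 0% = DMSO and -100% = potassium clavulanate positive control; nearly all actives have a fitted effect of over 15% in size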)
Summary of the method: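 Beta-lactamase reporter under a PMP22 intronic regulatory element in stable S16 rat Schwann cells; 24 h compound exposure. 460 nm blue signal normalized between DMSO (0%) and potassium clavulanate, with 535 nm FRET tracking viability; curves classed by r2 and response.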

[4] = qHTS assay for small molecule agonists of the antioxidant response element (ARE) signaling pathway (AID 651741; active = well fitted activation curve with a large enough effect in the signal ratio; the % refers to the signal ratio; also: % of control where 0% means no effect)
Summary of the method: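 Beta-lactamase reporter expression driven by the antioxidant response element in HepG2 cells was detected by fluorescence with LiveBLAzer B/G FRET substrate (2 h, room temperature) following 16 h compound treatment at 37 C.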

[5] = qHTS assay for small molecule activators of the p53 signaling pathway (AID 651743; active = well fitted activation curve with a large enough effect in the signal ratio, not every such curve was filed as active; the % refers to the signal ratio; also: series mostly up to about 92 µM; % of control where 0% means no effect); conditions: HCT-116 p53RE-bla, beta-lactamase FRET ratio, 16 h; stronger effect = higher value
Summary of the method: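 Here HCT-116 cells with an integrated p53-responsive beta-lactamase gene were incubated with compounds (16 hours, 37 C) after a 5-hour plating period; beta-lactamase activity was detected as fluorescence intensity via B/G FRET substrate.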

[6] = qHTS assay for small molecule activators of the nuclear factor-kappa B (NF-kB) signaling pathway (AID 651749; active = well fitted activation curve with a large enough effect in the signal ratio; the % refers to the signal ratio; also: series mostly up to about 77 µM; % of control where 0% means no effect); conditions: NF-kB-bla ME-180 cells, beta-lactamase FRET ratio, 16 h; stronger effect = higher value
Summary of the method: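 Beta-lactamase reporter expression, controlled by NF-kB response elements in ME-180 cells, was quantified fluorometrically via FRET disruption; cells at 2,000/well had been incubated with 23 nL test compound for 16 hr.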

[7] = qHTS assay for small molecule disruptors of the mitochondrial membrane potential - 1 hr assay (AID 651754; calls by dose curve; also: % is scaled to controls: 0 for no effect and ±100 for the full control effect; nearly all actives have a fitted effect of over 35% in size)
Summary of the method: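 In this qHTS format, a 1 hr compound treatment of HepG2 cells precedes Mito-MPS staining, and membrane potential is judged from aggregate (red) against monomer (green) fluorescence intensity.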

[8] = qHTS assay for small molecule disruptors of the mitochondrial membrane potential - 5 hr assay (AID 651755; calls by dose curve; also: % is scaled to controls: 0 for no effect and ±100 for the full control effect; nearly all actives have a fitted effect of over 40% in size)
Summary of the method: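 Seed HepG2 overnight, add compound, incubate 5 hr at 37C and 5% CO2, stain 30 min with Mito-MPS, then measure monomer (490/535 nm) and aggregate (540/590 nm) fluorescence.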

[9] = target: Tumor necrosis factor (Homo sapiens) (UniProt P01375); assay: qHTS assay to identify small molecules that stimulate Tumor Necrosis Factor-alpha (TNF-alpha) secretion (AID 651757; active = well fitted curve in the direction sought with a large enough effect in the signal ratio; the % refers to the signal ratio; also: 0% is about no effect)
Chain of Tumor necrosis factor (Homo sapiens) (P01375 whole entry, looked up): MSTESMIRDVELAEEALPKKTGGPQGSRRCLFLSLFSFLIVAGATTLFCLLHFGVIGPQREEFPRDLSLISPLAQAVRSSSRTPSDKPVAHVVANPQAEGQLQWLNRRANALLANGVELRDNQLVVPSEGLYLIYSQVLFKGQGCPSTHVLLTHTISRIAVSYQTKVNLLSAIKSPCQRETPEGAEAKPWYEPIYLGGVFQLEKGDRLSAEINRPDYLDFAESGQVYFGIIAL
Summary of the method: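 Using 3000 THP-1 cells per well, compounds and controls were applied for 17 hrs at 37 C. Detection followed with two labeled anti-TNF-alpha antibodies (cryptate donor, XL665 acceptor) for 3 hr at room temperature, measured by TR-FRET.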

N[C@@H](Cc1ccc(O)cc1)C(=O)O
inactive: outcome [1] | Potency [2] | outcome [3]

Nc1ccc(C(=O)Oc2ccccc2)c(O)c1
inactive: outcome [1] | Potency [2] | outcome [3]

CC(O)CCCCn1c(=O)c2c(ncn2C)n(C)c1=O (stereo not drawn)
inactive: outcome [1] | Potency [2] | outcome [3]

Nc1ccc(S(=O)(=O)c2ccc(N)cc2)cc1
inactive: outcome [1] | Potency [2] | outcome [3] | Potency [4] | activation [5] -4.8% and 0.655% | activation [6] 2.3% and -6.03% | Potency [7] | Potency [8]

CC1CC(OC(=O)c2ccccc2O)CC(C)(C)C1 (stereo not drawn)
inactive: outcome [1] | Potency [2] | outcome [3] | activation [5] -6.41% | activation [6] -1.08% | Potency [7] | Potency [8] | outcome [9]

O=C(CCBr)N1CCN(C(=O)CCBr)CC1
inactive: outcome [1] | Potency [2] | outcome [3]

O=C(OOC(=O)c1ccccc1)c1ccccc1
inactive: outcome [1] | Potency [2] | Potency [4] | activation [5] -0.427%

O=C(Cn1ccnc1[N+](=O)[O-])NCc1ccccc1
inactive: outcome [1] | Potency [2] | outcome [3]

NC(=O)c1ccc([N+](=O)[O-])cc1Cl
inactive: outcome [1] | Potency [2] | outcome [3]

CCS(=O)(=O)CCn1c([N+](=O)[O-])cnc1C
inactive: outcome [1] | Potency [2] | outcome [3]

CC(C)=CCC/C(C)=C/CO
inactive: outcome [1] | Potency [2] | outcome [3] | Potency [4] | activation [5] -2.29% | activation [6] -0.602%

NC(=O)CC[C@@H](N)C(=O)O
inactive: outcome [1] | Potency [2] | outcome [3]

CCCCC1(COC(=O)CCC(=O)O)C(=O)N(c2ccccc2)N(c2ccccc2)C1=O
inactive: outcome [1] | Potency [2] | outcome [3]
